Screening results (PubChem)
The list is not random: actives were taken first. Their share in the collection is about 1.7%.
HTR5A ag: HTR5A agonists in luminescence cell assay, primary screen, counter-screen for OPRM1-OPRD1 heterodimer agonist project, full-deck HTS; 5-hydroxytryptamine receptor 5A (Homo sapiens), P47898; cell-based; activation, % at 9.3 µM; 340,000 tested, 0.61% active; AID 504692, 2011; in the data active = activation mostly above about 9.5%, no sharp cut-off; inactive = mostly below about 7.6%
Target sequence (P47898 whole entry, looked up): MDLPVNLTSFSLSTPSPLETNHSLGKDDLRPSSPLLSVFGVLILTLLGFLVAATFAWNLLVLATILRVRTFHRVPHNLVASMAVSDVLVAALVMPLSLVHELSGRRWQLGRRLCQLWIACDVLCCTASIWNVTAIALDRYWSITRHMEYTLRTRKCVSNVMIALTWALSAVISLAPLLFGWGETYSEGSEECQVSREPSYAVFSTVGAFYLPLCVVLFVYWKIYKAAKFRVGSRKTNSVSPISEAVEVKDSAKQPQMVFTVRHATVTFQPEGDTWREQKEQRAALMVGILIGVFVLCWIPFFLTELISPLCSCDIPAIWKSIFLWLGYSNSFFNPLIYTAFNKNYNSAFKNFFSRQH
V-ATPase pHluor: regulators of yeast V-ATPase proton pumping, primary screen, pHLuorin cytosolic pH fluorescence; S. cerevisiae; response, % at 10 µM; 350,000 tested, 0.37% active; AID 504577, 2011; in the data active = response mostly above about 7.3%, no sharp cut-off; inactive = mostly below about 5.4%; note: actives read high
HTR5A inv ctr: HTR5A inverse agonists in luminescence cell assay, primary screen, counter-screen for OPRM1-OPRD1 heterodimer inverse agonist project, full-deck HTS. 5-hydroxytryptamine receptor 5A (Homo sapiens), P47898. 340,000 tested, 0.083% active. AID 504634, 2011. inhibition, % at 9.3 µM. HTR5A cell line, inverse agonism; in the data active = inhibition mostly above about 23%, no sharp cut-off; inactive = mostly below about 18%
beta cell repl: inducers of MIN6 beta-cell proliferation, primary screen, ATP luminescence, uHTS; MIN6 cells proliferation, ATPlite luminescence, 48 h; cells starved in 0.2% serum; 100% = growth in 10% serum; proliferation, % at 10 µM; 330,000 tested, 0.29% active;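 active = compounds whose signal lies at least 3.5 SD above the mean of all wells on their plate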
MOR-DOR inv ag: inverse agonists of MOR-DOR heterodimerization, primary screen, cell-based, luminescence; Mu-type opioid receptor (Homo sapiens) + Delta-type opioid receptor (Homo sapiens), …; cell-based MOR-DOR heterodimer luminescence, inverse agonism; inhibition, % at 9.3 µM; 340,000 tested, 0.21% active; in the data active = inhibition above about 22%, passing the limit was not always enough
OPRM1-OPRD1 ag: agonists of OPRM1-OPRD1 heterodimerization, primary screen, cell-based, luminescence. activation, % at 9.3 µM. cells. Mu-type opioid receptor (Homo sapiens) + Delta-type opioid receptor (Homo sapiens), …. 340,000 tested, 0.3% active; in the data active = activation above about 18%
Large screens that a line does not name were inactive.

COc1ccc(N2CC(O)(c3ccc(F)cc3)[N+]3=C2CCCC3)cc1 (stereo not drawn)	none
COc1ccc(NC(=O)c2ccc(F)cc2)cc1S(=O)(=O)Nc1cc(C)ccc1Br	HTR5A ag 12
O=C(Nc1cc(Cl)cc(Cl)c1)c1ccno1	none
Cc1cc(C)nc(N/N=C/c2ccccc2OCc2ccc(Br)cc2)n1	none
COc1cc(Br)c(S(=O)(=O)Nc2c(C)n(C)n(-c3ccccc3)c2=O)cc1OC	none
Cc1ccc(N2CC(C(=O)OCC(=O)c3ccc(F)cc3)CC2=O)cc1 (stereo not drawn)	none
O=C1CN(C(=O)CN2CCN(S(=O)(=O)c3ccccc3)CC2)c2ccccc2N1	none (no result: HTR5A ag, HTR5A inv ctr, beta cell repl, MOR-DOR inv ag, OPRM1-OPRD1 ag)
Cc1nc2ccccc2n1CC(=O)OCC(=O)NCc1ccccc1	none
COc1ccc(S(=O)(=O)N2CCOC23CCN(S(=O)(=O)c2c(C)cc(C)cc2C)CC3)cc1	HTR5A ag 11
COc1ccc(NC(=O)c2[nH]c(C)c(C(C)=O)c2C)cc1S(=O)(=O)Nc1ccc(Br)cc1	HTR5A ag 13
CCN(CC(=O)Nc1c(F)cccc1F)C(=O)CCNC(=O)c1ccco1	none
O=C(NCc1ccc2c(c1)OCO2)c1nc(S(=O)(=O)Cc2ccccc2)ncc1Cl	none
CCOc1cc(/C=C2\SC(=O)N=C2N)ccc1O	beta cell repl 0.0
S=C(NCCCN1CCOCC1)NC1CC1	none
CS(=O)(=O)N(CC(=O)Nc1ccc(S(=O)(=O)N2CCOCC2)cc1)c1cccc(F)c1	none
O=c1cc2oc3cc(O)c(O)cc3c(-c3ccccc3[N+](=O)[O-])c-2cc1O	HTR5A inv ctr 44, MOR-DOR inv ag 50
COc1ccc(-c2cc(C(=O)O)no2)cc1	HTR5A ag 9.8
O=C(NC1CCCCC1)C(c1cccnc1)N(C(=O)CCl)c1cccc(Cl)c1 (stereo not drawn)	HTR5A ag 36, OPRM1-OPRD1 ag 35
CC1=CN2C(=N)/C(=C/c3ccc([N+](=O)[O-])o3)C(=O)N=C2S1	V-ATPase pHluor 143 (no result: beta cell repl)
COc1ccccc1NCC(=O)N/N=C(\C)c1cccs1	HTR5A ag 14
COc1ccc2c(=O)c3c(=O)n(CCc4ccccc4)c(C)nc3oc2c1	none (no result: HTR5A ag, HTR5A inv ctr, beta cell repl, MOR-DOR inv ag, OPRM1-OPRD1 ag)
Cc1ccc(NC(=S)Nc2ccc(Br)cc2)cc1	HTR5A ag 13
O=C(c1ccco1)N1N=C2CCCCCC2C1(O)C(F)(F)F (stereo not drawn)	none
C/C(=N/NS(=O)(=O)c1ccccc1)c1c[nH]c2ccccc12	HTR5A ag 12
Nc1nc(Br)c2c(F)cccc2c1-c1ccc(Cl)cc1	HTR5A ag 11.4
COc1ccc(NC(=O)c2[nH]c(C)c(C(C)=O)c2C)cc1	HTR5A ag 12
N#CCN(N=Nc1ccccc1)c1ccccc1	none
O=[N+]([O-])c1cccnc1NCc1cccs1	none
CC(=O)c1cccc(NC(=O)NCc2cccs2)c1	HTR5A ag 11
COc1ccc(NC(=O)CN2CC(c3ccccc3)CC2=O)cc1OC (stereo not drawn)	none
O=C(Oc1ccc(-n2cnnn2)cc1)c1ccccc1	none
CC(C)NC(=S)N/N=C1\CCCc2ccccc21	HTR5A ag 11
CCNC(=O)/C(=C\C=C\c1ccccc1)NC(=O)c1ccc(Br)o1	none
CC1=CC(=O)C=C(C)C1=NOC(=O)/C=C\c1ccccc1	HTR5A ag 13
Cc1ccc(S(=O)(=O)Nc2cccc(C(=O)NCc3ccccn3)c2)cc1F	none
O=C(Nc1cccc(-c2cnc3ccccc3n2)c1)c1cccc(NC(=O)c2ccco2)c1	HTR5A ag 14, OPRM1-OPRD1 ag 51
O=C(O)CSCC(=O)N1CCN(c2ccnc3cc(Cl)ccc23)CC1	HTR5A ag 11
CCN(CC)S(=O)(=O)c1cc(NC(=O)CSCc2c(C)noc2C)ccc1C	none
O=C(CN1C(=O)C2C3C=CC(C3)C2C1=O)OCC(=O)c1ccc([N+](=O)[O-])cc1 (stereo not drawn)	none
CCNC(=O)Nc1ccc(-n2nc(C)c(C(=O)OCC)c2C)nc1	none
COc1cc2ncnc(NCc3cccc(F)c3F)c2cc1OC	HTR5A ag 9.2
O=C(CCSc1ccc(Cl)cc1)NN=C1CCCCCC1	none
Cc1cc(OCC(=O)Nc2ccc(CN3CCCCC3)cc2)ccc1Cl	none (no result: HTR5A ag, HTR5A inv ctr, MOR-DOR inv ag, OPRM1-OPRD1 ag)
CN(c1ccccc1)c1nc(N)c([N+](=O)[O-])c(Nc2ccccc2)n1	none
C=CCNc1nc(-c2ccc(O)c(C(N)=O)c2)cs1	none
O=C(O)c1ccc(S(=O)(=O)c2ccc(Sc3ccc(C(=O)O)c(C(=O)O)c3)cc2)cc1	none
CC(=O)c1cccc(NC(=O)NCc2ccccn2)c1	none
Cc1nc2sc(C(=O)OC(C)C)c(N)c2c(C)c1C	HTR5A ag 8.8
C=CCN1/C(=C(\C#N)C2=NS(=O)(=O)c3ccccc32)N(C)c2ccccc21	V-ATPase pHluor 24
O=C(CCc1ccccc1)NC(c1cccs1)c1cc(Cl)c2cccnc2c1O (stereo not drawn)	HTR5A ag 13 (no result: beta cell repl)
C/C(=N\NC(=O)c1ccc(Cl)cc1)c1cccs1	V-ATPase pHluor 12 (no result: beta cell repl)
CS(=O)(=O)Nc1cccc(C(=O)CC2(O)C(=O)Nc3ccccc32)c1 (stereo not drawn)	none
Cc1c(C(=O)NCCC2=CCCCC2)sc2ncnc(N3CCCCC3C)c12 (stereo not drawn)	HTR5A ag 11
CN(C(=O)COC(=O)c1ccc2c(c1)OCO2)C1CCS(=O)(=O)C1 (stereo not drawn)	V-ATPase pHluor 23.4
COc1ccc(C(C(=O)NC2CCCCC2)N(C(=O)CCl)c2ccc(Cl)cc2)cc1 (stereo not drawn)	HTR5A ag 66, OPRM1-OPRD1 ag 89
O=C(Oc1cccc(C(=S)N2CCOCC2)c1)c1ccc([N+](=O)[O-])cc1[N+](=O)[O-]	HTR5A ag 9.4
CCOC(=O)c1ccc(NC(=O)COc2ccc(CNCCO)cc2OCC)cc1	none
O=C1C=CC(=O)N1c1cccc(-c2ccccc2)c1	V-ATPase pHluor 32.4
Clc1ccccc1-c1nnc2sc(-c3ccc4c(c3)OCO4)nn12	V-ATPase pHluor 16
O=C(NN=Cc1ccc(Cl)cc1Cl)c1ccccc1	none (no result: HTR5A ag, HTR5A inv ctr, beta cell repl, MOR-DOR inv ag, OPRM1-OPRD1 ag)
O=C(NCc1nnc(SCC(=O)N2CCN(c3ccccc3)CC2)o1)c1ccccc1	none
Cc1ccc(C(=O)Nc2nnc(SCC(=O)N3CCCc4ccccc43)s2)cc1	V-ATPase pHluor 9.0
Cc1ccc(Nc2nc(N)nc(CCl)n2)cc1	none (no result: HTR5A ag, HTR5A inv ctr, MOR-DOR inv ag, OPRM1-OPRD1 ag)
O=C(Nc1ccc(F)cc1F)c1ccc2c(=O)n3c(nc2c1)CCC3	none
